Source: the supplement of paper PMC11001985

compound: C#CCNC(=O)CCSSCCC(=O)NCCc1ccc(C=O)c(C=O)c1; experiment: lysine labeling ratio R10:1 (500 µM / 50 µM probe), SILAC-ABPP in living cells; higher = lower intrinsic lysine reactivity toward the probe, active = 2 or less; conditions: HeLa; probe concentrations 500 vs 50 µM
Procedure, shortened: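 In PBS at room temperature, living HeLa cells grown with SILAC light or heavy labels were treated with 50 µM or 500 µM of an alkyne-tagged, disulfide-linked lysine probe, with label swaps in both directions. Analysis was by LC-MS/MS on a TIMS-TOF Pro after click to biotin-azide, neutravidin capture and DTT release. For each lysine, R is the median across forward and reverse replicates of the filtered median high-probe/low-probe MS1 peptide ratio, capped at 20.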

Chain of UniProt P06756 (P06756 whole entry): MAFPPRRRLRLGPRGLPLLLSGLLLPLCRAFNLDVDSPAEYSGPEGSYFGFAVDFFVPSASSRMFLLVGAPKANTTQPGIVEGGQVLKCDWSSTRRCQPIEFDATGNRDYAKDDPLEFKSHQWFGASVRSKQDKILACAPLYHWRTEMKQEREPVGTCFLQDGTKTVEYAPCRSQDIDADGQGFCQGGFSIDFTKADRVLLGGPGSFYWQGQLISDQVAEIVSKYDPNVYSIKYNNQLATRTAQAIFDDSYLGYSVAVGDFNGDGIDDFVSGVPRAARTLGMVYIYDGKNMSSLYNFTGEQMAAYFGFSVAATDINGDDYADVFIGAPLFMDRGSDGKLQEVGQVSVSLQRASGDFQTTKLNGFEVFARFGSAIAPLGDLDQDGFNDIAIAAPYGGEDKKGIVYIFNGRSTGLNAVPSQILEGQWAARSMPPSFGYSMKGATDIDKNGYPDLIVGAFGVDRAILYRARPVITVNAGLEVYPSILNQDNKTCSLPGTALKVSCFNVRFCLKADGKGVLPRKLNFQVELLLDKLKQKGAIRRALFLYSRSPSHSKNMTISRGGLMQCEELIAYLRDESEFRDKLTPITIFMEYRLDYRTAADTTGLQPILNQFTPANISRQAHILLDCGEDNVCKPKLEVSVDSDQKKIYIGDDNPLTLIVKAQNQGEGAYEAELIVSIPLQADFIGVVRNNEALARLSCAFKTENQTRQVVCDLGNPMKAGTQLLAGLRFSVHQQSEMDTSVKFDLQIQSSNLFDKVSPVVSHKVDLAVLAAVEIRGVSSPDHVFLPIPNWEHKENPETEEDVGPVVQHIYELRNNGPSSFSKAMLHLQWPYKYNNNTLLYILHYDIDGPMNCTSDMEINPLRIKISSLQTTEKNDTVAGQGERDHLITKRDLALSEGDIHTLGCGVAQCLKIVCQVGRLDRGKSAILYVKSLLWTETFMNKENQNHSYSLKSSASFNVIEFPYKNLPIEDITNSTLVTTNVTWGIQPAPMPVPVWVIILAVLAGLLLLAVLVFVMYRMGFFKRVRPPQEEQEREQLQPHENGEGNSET
Chain of UniProt O15020 (O15020 whole entry): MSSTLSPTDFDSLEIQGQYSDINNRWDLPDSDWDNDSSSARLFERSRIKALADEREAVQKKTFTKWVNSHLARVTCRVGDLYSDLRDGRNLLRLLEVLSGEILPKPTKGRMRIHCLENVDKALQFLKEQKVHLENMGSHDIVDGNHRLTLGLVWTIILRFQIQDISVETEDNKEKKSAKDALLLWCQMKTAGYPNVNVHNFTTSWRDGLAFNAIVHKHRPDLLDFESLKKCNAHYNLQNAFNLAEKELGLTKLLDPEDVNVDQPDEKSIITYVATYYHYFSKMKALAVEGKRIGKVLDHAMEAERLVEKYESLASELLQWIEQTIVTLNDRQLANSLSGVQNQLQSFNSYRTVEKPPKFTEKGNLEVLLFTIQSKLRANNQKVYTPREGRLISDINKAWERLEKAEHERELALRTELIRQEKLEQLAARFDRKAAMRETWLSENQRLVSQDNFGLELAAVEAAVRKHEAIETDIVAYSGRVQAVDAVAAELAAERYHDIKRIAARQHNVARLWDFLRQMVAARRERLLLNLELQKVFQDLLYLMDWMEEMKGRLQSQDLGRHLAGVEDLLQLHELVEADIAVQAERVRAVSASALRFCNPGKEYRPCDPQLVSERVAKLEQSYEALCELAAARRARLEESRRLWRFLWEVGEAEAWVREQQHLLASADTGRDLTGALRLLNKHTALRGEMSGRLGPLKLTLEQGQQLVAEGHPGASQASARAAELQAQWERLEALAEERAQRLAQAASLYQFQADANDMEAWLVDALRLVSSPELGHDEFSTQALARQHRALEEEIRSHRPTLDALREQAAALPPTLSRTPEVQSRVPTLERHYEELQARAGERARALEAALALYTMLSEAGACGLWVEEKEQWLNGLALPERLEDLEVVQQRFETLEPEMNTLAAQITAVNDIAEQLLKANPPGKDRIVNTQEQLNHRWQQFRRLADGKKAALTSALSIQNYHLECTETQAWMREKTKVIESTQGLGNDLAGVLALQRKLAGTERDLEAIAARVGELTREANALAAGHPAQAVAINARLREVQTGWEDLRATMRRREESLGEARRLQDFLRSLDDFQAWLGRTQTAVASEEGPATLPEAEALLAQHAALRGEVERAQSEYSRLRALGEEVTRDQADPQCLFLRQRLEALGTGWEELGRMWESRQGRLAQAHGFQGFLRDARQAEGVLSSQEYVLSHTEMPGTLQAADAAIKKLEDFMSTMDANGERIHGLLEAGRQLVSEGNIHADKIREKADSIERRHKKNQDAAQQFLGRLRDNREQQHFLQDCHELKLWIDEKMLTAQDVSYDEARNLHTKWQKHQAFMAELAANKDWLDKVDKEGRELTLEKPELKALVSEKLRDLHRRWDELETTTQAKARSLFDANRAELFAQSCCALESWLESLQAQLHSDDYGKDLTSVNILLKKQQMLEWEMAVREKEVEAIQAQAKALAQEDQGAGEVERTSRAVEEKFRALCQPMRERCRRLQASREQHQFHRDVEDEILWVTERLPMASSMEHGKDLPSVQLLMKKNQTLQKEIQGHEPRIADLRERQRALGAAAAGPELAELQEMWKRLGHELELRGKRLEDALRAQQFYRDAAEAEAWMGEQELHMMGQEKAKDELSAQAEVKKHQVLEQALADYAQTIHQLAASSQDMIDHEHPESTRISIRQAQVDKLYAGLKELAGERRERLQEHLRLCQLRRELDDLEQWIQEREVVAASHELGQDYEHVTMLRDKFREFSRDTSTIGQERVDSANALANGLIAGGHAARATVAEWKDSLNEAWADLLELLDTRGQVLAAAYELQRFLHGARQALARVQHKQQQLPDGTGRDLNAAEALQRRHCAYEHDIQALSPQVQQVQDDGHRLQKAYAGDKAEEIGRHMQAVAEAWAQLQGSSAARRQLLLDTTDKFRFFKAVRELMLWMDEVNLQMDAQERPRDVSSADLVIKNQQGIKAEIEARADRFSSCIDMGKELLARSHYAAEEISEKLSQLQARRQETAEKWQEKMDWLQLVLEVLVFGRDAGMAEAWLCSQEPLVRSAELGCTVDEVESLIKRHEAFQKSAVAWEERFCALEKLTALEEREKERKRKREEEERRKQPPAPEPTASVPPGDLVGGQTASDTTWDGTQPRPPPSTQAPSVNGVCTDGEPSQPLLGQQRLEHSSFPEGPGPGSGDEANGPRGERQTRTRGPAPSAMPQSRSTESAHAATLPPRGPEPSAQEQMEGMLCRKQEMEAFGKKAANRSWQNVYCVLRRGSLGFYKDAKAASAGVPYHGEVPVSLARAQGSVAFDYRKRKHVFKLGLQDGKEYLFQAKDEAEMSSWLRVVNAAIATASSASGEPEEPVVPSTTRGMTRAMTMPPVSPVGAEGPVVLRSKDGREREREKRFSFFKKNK
Chain of UniProt P78371 (P78371 whole entry): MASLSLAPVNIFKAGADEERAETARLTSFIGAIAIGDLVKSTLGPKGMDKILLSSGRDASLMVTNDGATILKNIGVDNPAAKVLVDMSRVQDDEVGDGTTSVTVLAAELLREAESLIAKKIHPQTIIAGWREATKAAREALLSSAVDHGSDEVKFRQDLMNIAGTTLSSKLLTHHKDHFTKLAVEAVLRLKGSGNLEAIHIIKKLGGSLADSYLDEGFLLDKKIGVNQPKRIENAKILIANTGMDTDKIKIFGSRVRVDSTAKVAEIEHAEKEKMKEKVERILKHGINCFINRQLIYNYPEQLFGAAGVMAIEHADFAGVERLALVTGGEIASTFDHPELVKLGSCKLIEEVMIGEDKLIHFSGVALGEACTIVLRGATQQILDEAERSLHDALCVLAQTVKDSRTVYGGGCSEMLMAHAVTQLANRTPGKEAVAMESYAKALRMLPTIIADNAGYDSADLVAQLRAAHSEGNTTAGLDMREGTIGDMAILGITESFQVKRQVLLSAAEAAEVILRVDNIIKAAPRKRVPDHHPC
Chain of UniProt P23142 (P23142 whole entry): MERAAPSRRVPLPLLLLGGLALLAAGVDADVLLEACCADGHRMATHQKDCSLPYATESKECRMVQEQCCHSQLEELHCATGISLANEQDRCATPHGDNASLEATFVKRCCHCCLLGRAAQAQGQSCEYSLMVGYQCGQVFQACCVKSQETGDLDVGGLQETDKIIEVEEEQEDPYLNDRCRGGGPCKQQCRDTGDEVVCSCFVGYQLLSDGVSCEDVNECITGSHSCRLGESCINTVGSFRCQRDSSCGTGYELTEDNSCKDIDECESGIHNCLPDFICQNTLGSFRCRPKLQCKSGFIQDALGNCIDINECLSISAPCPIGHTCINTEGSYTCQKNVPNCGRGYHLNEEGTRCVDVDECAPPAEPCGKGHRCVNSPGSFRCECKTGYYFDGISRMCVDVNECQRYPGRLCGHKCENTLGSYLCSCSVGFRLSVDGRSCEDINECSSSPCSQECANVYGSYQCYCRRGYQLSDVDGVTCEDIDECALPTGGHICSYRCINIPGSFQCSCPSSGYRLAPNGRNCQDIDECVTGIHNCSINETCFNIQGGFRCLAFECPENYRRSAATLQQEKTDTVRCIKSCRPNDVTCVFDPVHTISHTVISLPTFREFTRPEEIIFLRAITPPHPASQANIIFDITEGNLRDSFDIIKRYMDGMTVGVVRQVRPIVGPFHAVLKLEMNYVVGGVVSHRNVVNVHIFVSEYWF
Chain of UniProt P09972 (P09972 whole entry): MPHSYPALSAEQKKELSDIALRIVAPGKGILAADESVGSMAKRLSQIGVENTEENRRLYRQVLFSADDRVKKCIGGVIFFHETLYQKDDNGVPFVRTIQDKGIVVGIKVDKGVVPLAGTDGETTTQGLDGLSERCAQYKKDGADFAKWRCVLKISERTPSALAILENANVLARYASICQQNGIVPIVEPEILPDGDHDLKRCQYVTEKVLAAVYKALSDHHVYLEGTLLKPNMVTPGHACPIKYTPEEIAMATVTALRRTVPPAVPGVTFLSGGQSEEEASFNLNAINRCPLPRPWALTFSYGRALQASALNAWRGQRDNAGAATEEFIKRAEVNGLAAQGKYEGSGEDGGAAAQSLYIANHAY

Row | Target | lysine labeling ratio R10:1
1 | ALDOC (lysine site: K111) (UniProt P09972) | 6.08 (inactive)
2 | EPRS (lysine site: K498) (UniProt P07814) | 2.78 (inactive)
3 | EEF2 (lysine site: K426) (UniProt P13639) | 3.49 (inactive)
4 | FLOT1 (lysine site: K285) (UniProt O75955) | 1.67 (active)
5 | FN1 (lysine site: K1050) (UniProt P02751) | 1.47 (active)
6 | DDX3X (lysine site: K66) (UniProt O00571) | 1.78 (active)
7 | UniProt P62987 (lysine site: K93) | 5.44 (inactive)
8 | ITGAV (lysine site: K134) (UniProt P06756) | 2.96 (inactive)
9 | RPS3A (lysine site: K167) (UniProt P61247) | 1.82 (active)
10 | FBLN1 (lysine site: K187) (UniProt P23142) | 2.05 (inactive)
11 | ROR2 (lysine site: K382) (UniProt Q01974) | 1.95 (active)
12 | ENO1 (lysine site: K262) (UniProt P06733) | 2.83 (inactive)
13 | ANXA1 (lysine site: K185) (UniProt P04083) | 3.58 (inactive)
14 | FLNB (lysine site: K1241) (UniProt O75369) | 1.42 (active)
15 | FLNA (lysine site: K2133) (UniProt P21333) | 2.27 (inactive)
16 | PTGFRN (lysine site: K763) (UniProt Q9P2B2) | 4.93 (inactive)
17 | PVR (lysine site: K153) (UniProt P15151) | 4.25 (inactive)
18 | CCT3 (lysine site: K78) (UniProt P49368) | 4.07 (inactive)
19 | MAP4 (lysine site: K959) (UniProt P27816) | 3.23 (inactive)
20 | UniProt Q8IWU5 (lysine site: K443) | 1.5 (active)

Row | Target | lysine labeling ratio R10:1
21 | SEMA3C (lysine site: K495) (UniProt Q99985) | 2.53 (inactive)
22 | SDC4 (lysine site: K105) (UniProt P31431) | 3.81 (inactive)
23 | PPIB (lysine site: K186) (UniProt P23284) | 3.18 (inactive)
24 | UniProt Q15149 (lysine site: K2047) | 0.91 (active)
25 | SPTBN1 (lysine site: K1878) (UniProt Q01082) | 4.5 (inactive)
26 | MYH9 (lysine site: K1775) (UniProt P35579) | 3.47 (inactive)
27 | HSP90B1 (lysine site: K142) (UniProt P14625) | 2.93 (inactive)
28 | Q95604 (lysine site: K210) (UniProt P10321) | 6.33 (inactive)
29 | SPTBN2 (lysine site: K1874) (UniProt O15020) | 5.9 (inactive)
30 | MAGT1 (lysine site: K66) (UniProt Q9H0U3) | 4.14 (inactive)
31 | GNS (lysine site: K502) (UniProt P15586) | 0.59 (active)
32 | ITGAV (lysine site: K338) (UniProt P06756) | 3.21 (inactive)
33 | RAB13 (lysine site: K172) (UniProt P51153) | 4.07 (inactive)
34 | PABPC1 (lysine site: K512) (UniProt P11940) | 3.06 (inactive)
35 | UniProt O60462 (lysine site: K547) | 4.2 (inactive)
36 | CCT2 (lysine site: K250) (UniProt P78371) | 1.5 (active)
37 | UniProt Q9UHN6 (lysine site: K887) | 1.21 (active)
38 | KPNB1 (lysine site: K867) (UniProt Q14974) | 1.36 (active)
39 | UniProt Q13131 (lysine site: K56) | 14.5 (inactive)
40 | PTPRJ (lysine site: K202) (UniProt Q12913) | 2.9 (inactive)
